Results reported in PubChem BioAssay AID1851 (National Center for Advancing Translational Sciences (NCATS), 2009).
Values joined by “and” are separate entries in the source; they are usually repeats but may differ in a detail not shown here. Equal entries are not always repeated. The whole screen tested about 16,000 compounds, of which about 2,600 (16%) were called active. About 20% were inconclusive and are not listed. Calls follow the shape of the dose curve; as a rule, active = well fitted curve in the direction sought with a large enough effect; inconclusive = small, poorly fitted or top-dose-only effect, or effect the other way; inactive = no such curve, though single readings can be large or run the other way. A selection follows. A structure can be active in one record and inactive in another.

Molecular target: Cytochrome P450 2D6 (Homo sapiens) (UniProt P10635)
Assay: Cytochrome panel assay with activity outcomes
Details: recombinant CYP, pro-luciferin dealkylation, luminescence, p450-cyp2d6; series mostly up to 57.1 µM; activity, negative = inhibition: at the top concentration
% is scaled to controls: 0 for no effect and ±100 for the full control effect.

Cytochrome P450 2D6 (Homo sapiens), sequence (P10635 whole entry, looked up): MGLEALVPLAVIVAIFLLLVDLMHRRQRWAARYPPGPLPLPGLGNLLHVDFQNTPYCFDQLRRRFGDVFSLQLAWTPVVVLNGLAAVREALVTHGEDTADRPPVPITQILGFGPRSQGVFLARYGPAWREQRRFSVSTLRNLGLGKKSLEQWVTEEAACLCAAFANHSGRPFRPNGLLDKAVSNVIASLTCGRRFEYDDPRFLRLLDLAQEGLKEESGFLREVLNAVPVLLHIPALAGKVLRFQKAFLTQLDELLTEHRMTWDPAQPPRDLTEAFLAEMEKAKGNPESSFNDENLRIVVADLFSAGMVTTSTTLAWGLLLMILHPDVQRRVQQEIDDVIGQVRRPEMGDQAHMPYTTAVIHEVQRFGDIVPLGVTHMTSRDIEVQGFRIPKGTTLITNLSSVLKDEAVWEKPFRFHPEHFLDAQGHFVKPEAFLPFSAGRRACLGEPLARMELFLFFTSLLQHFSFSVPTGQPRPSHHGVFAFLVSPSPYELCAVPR

Row | Structure (SMILES) | activity, negative = inhibition | AC50
1 | Cn1c(=O)c(-c2cccc(Cl)c2)nc2cncnc21 | -7.08% (inactive) | –
2 | CCCn1c(C)nc2c(c1=O)c1nc3ccccc3nc1n2CCC1=CCCCC1 | -23.2% (inactive) | –
3 | NC(=O)N[C@H]1NC(=O)NC1=O | -1.33% [at 25.6 µM] (inactive) | –
4 | O=C(NCCCN1CCc2ccccc2C1)Nc1ccc(Cl)cc1 | – | 3.55 µM (active)
5 | O=C(O)CCCSc1nc2ccccc2s1 | -8.66% [at 11.4 µM] (inactive) | –
6 | COc1ccc2sc3ccccc3c(=O)c2c1OC | -15.6% (inactive) | –
7 | O=C(CCn1c(=S)[nH]c2ccccc2c1=O)NCCCN1CCOCC1 | 0.306% (inactive) | –
8 | COc1ccccc1S(=O)(=O)Nc1ccc(-c2nnc3n2CCCCC3)cc1 | -3.25% (inactive) | –
9 | CC(=O)NCCNc1cc(-c2ccccc2C)ncn1 | -9.8% (inactive) | –
10 | C=CCNC(=O)c1ccc2nc(-c3ccccc3)c(-c3ccccc3)nc2c1 | -22.7% (inactive) | –
11 | O=C1[C@@H]2C=CC=CC2=NC(=S)N1CCN1CCC(=C(c2ccc(F)cc2)c2ccc(F)cc2)CC1 | – | 12.6 µM (active)
12 | CCN(CC)C(=O)C1CCCN(c2ccc([N+](=O)[O-])cc2/C=N/NC(=O)c2ccc([N+](=O)[O-])cc2)C1 (configuration not stated) | -13.6% (inactive) | –
13 | CCCCCCN(CCCCCC)C(=O)Cc1c(-c2ccc(Cl)cc2)[nH]c2ccc(Cl)cc12 | -9.91% (inactive) | –
14 | Cc1cc(C(=O)CSc2nnc(-c3ccccc3)o2)c(C)n1CC1COc2ccccc2O1 (configuration not stated) | -27.4% (inactive) | –
15 | COc1ccc(C2N(c3ccccn3)C(=O)C3CCCN32)c(OC)c1 (configuration not stated) | 4% (inactive) | –
16 | Cc1cc(N2CCN(c3nc4ccccc4s3)CC2)n2ncnc2n1 | -17.1% (inactive) | –
17 | CCOC(=O)C1=C[C@@]2(CC)CCCN3CCc4c(n1c1ccccc41)[C@H]32 | – | 6.31 µM (active) and inactive
18 | Cc1ccc(S(=O)(=O)c2cc(N3CCOCC3)nc(-c3ccccc3)n2)cc1 | -14% (inactive) | –
19 | CC(=O)Nc1ccc2c(c1)OCCOCCOc1cc(NC(C)=O)ccc1OCCOCCOCCO2 | -24.6% (inactive) | –
20 | Cc1cc(NC(=O)c2cc(C(C)C)on2)no1 | 20.3% (inactive) | –
21 | O=C(O)/C=C\c1ccc(Cn2ccnc2)cc1 | 0.822% [at 25.6 µM] (inactive) | –
22 | Cc1ccc(-c2ccc(/C=N\NC(=O)c3cc4c(ccc5ccccc54)o3)o2)cc1[N+](=O)[O-] | 7.58% (inactive) | –

Row | Structure (SMILES) | activity, negative = inhibition | AC50
23 | CCCn1nc(NC(=O)CC(C)C)c2cc3ccccc3nc21 | -8.32% (inactive) | –
24 | COc1ccc(/C=C(\C#N)C(=O)NCC2CCCO2)cc1OC (configuration not stated) | -7.32% (inactive) | –
25 | COc1cccc(NC(=O)c2oc3ccccc3c2NC(=O)c2ccc3c(c2)OCO3)c1 | 1.82% (inactive) | –
26 | Cc1ccc(C2C(C=Nc3c(C)n(C)n(-c4ccccc4)c3=O)=C(c3ccccc3)Oc3ccccc32)cc1 (configuration not stated) | 5.37% (inactive) | –
27 | CN(CCc1ccc(Cl)c(Cl)c1)C[C@@H](O)COc1ccc(NS(C)(=O)=O)cc1 | – | 25.1 µM (active)
28 | CNC(=O)[C@@H]1O[C@@H](n2cnc3c(NCc4ccc(N)cc4)ncnc32)[C@@H](O)[C@H]1O | 0.722% (inactive) | –
29 | BrC(c1cccc2ccccc12)c1cccc2ccccc12 | 11.2% [at 11.4 µM] (inactive) | –
30 | CC1CCN(c2ccc(NC(=S)NC(=O)c3ccco3)cc2)CC1 | -0.336% (inactive) | –
31 | O=C(O)c1ccccc1Nc1cccc(OCc2ccc3ccccc3n2)c1 | – | 7.94 µM (active)
32 | COc1ncc2nc(-c3cc(F)cc(F)c3)c(=O)n(CCC#N)c2n1 | -10.6% (inactive) | –
33 | COC(=O)c1c(-c2cc(OC)c(OC)c(OC)c2)c2ccc(OCc3ccccn3)cc2c(=O)n1-c1ccc(N)cc1 | -4.78% (inactive) | –
34 | COC(=O)c1cc(C#N)c(NCc2ccc(Cl)cc2Cl)nc1C | 3.04% (inactive) | –
35 | Cn1c(C(F)(F)F)nc2c(=O)oc3ccccc3c21 | -15.3% (inactive) | –
36 | Cc1ccccc1OC/C(O)=C(\C#N)c1nc2ccccc2[nH]1 | 12.1% (inactive) | –
37 | O=c1cnc2cnc(Oc3ccccc3)nc2n1Cc1ccc(F)cc1 | -20.8% (inactive) | –
38 | O=c1c[n+](CCCC[n+]2cc(=O)o[nH]2)[nH]o1 | -2.36% [at 11.4 µM] (inactive) | –
39 | C/C(=C\C1CCCCC1)C(NC(=O)c1ccc(C(F)(F)F)cc1)c1ccc(-c2ccccc2)cc1 (configuration not stated) | 7.77% (inactive) | –
40 | CCOc1cccc(/C(O)=C2/C(=O)C(=O)N(Cc3cccnc3)C2c2ccco2)c1 (configuration not stated) | 7.28% (inactive) | –
41 | CCNc1ncc2nc(-c3ccc(Cl)cc3)c(=O)n(Cc3cccc(OC)c3)c2n1 | 1.73% (inactive) | –
42 | FC(F)(F)c1nnc2c(Sc3ccc(Cl)cc3)nc3ccccc3n12 | 1.4% (inactive) | –
43 | Cc1ccc(SCc2cc(=O)[nH]c(/N=C(\N)Nc3ccc(C)c(C)c3)n2)cc1 | 43.6% (inactive) | –
44 | C/C(=N\NC(=O)Cc1ccc(Cl)cc1)c1ccccn1 | -7.28% (inactive) | –

Row | Structure (SMILES) | activity, negative = inhibition | AC50
45 | Oc1ccccc1-c1cc(-c2ccccc2)no1 | -29.9% (inactive) | –
46 | CCN(CC)c1ccc(NC(=O)CN2CCN(c3ccccc3F)CC2)cc1 | -23.1% (inactive) | –
47 | CCN1C(=O)[C@H]2[C@H]3[C@H](O)[C@H](O)C/C(=N/O[C@@H](C)c4cn([C@H]5COC[C@H]5O)nn4)[C@@H]3CC[C@@H]2C1=O | -1.04% [at 11.4 µM] (inactive) | –
48 | CC(C)=CCC/C(C)=C/CO/N=C1/C[C@@H](O)[C@@H](O)[C@@H]2[C@@H]3C(=O)N(C4CCCCC4)C(=O)[C@H]3CC[C@H]12 | -9.81% [at 11.4 µM] (inactive) | –
49 | COc1ccc(CNC(=O)C2CC(c3cccc([N+](=O)[O-])c3)=NO2)cc1 (configuration not stated) | – | 5.01 µM (active)
50 | COc1cc(C2C(C#N)=C(N)OC3=C2C(=O)CCC3)cc(OC)c1OC(=O)N1CCOCC1 (configuration not stated) | 3.07% (inactive) | –
51 | CC(CCc1ccccc1)NC(=O)C(=O)NCCO (configuration not stated) | 22.2% (inactive) | –
52 | CC(C)c1nnc(NC(=O)c2sc3ccccc3c2Cl)s1 | -12% (inactive) | –
53 | CCn1c2ccccc2c2cc(NC(=O)C(C)Oc3ccc(OC)cc3)ccc21 (configuration not stated) | -24.2% (inactive) | –
54 | CCOc1ncccc1C(=O)OCC(=O)Nc1cc(C)ccc1C | -28.7% (inactive) | –
55 | CCOC(=O)CNS(=O)(=O)c1cc(-c2nn(C)c(=O)c3ccccc23)ccc1C | -17% (inactive) | –
56 | CN(C)S(=O)(=O)Oc1ccccc1C(=O)Nc1cccc(C(F)(F)F)c1 | 5.28% (inactive) | –
57 | CN(C)c1ncc2nc(-c3cccs3)c(=O)n(CCc3ccccc3)c2n1 | -3.61% (inactive) | –
58 | CCOC(=O)c1[nH]c2cc(OC)c(OC)cc2c1NC(=O)c1ccc2c(c1)OCO2 | -1.54% (inactive) | –
59 | N[C@H](C(=O)O)[C@H](O)C(=O)O | 7.74% (inactive) | –
60 | CO[C@H]1COC(=O)[C@H](C)NC(=O)C/C=C\[C@@H](C)[C@@H](NS(=O)(=O)c2ccc(C)cc2)COC(=O)C/C=C\[C@@H]1C | 6.92% [at 11.4 µM] (inactive) | –
61 | COc1ccc(O[C@H]2C=C[C@@H](c3ccccc3)O[C@H]2CO/N=C\C[C@@H]2C=C[C@H](OC(C)=O)[C@H](COC(C)=O)O2)cc1 | -5.75% [at 11.4 µM] (inactive) | –
62 | Fc1ccc(SCCc2ccncc2)cc1 | – | 5.01 µM (active)
63 | COCCCNC(=O)c1c(N)n(/N=C/c2ccccn2)c2nc3ccccc3nc12 | -5.07% (inactive) | –
64 | Cc1c(-n2cc(C(=O)c3cc(Cl)ccc3O)cc(C#N)c2=O)c(=O)n(-c2ccccc2)n1C | -19.1% (inactive) | –
65 | C=CCN=C1CC(C)(C)CC(=O)/C1=C(\O)c1ccccc1 | 18.3% (inactive) | –
66 | COc1ccc(N2CCN(CCNC(=O)c3c(C)cc(=O)oc3C)CC2)cc1 | 2.34% (inactive) | –

Row | Structure (SMILES) | activity, negative = inhibition | AC50
67 | CC(C)=CCC/C(C)=C/CO/N=C1/[C@H]2O[C@@H]2[C@@H](O)[C@H]2[C@H]1CCn1c(=O)n(Cc3cc4c(cc3Cl)OCO4)c(=O)n12 | -10.5% [at 11.4 µM] (inactive) | –
68 | Cc1ccc(OC(=O)c2cccc(C(=O)Oc3ccc(C)cn3)n2)nc1 | -6.82% (inactive) | –
69 | Cc1oc(-c2ccccc2)cc1C(=O)Nc1ccc(N(C)C)cc1 | – | 7.94 µM (active)
70 | C/C(=N\NC(=O)c1[nH]c2c([N+](=O)[O-])cc(C)cc2c1-c1ccccc1)c1cccnc1 | -15.9% (inactive) | –
71 | CSc1nc(C2CC2)cc(-c2cccs2)c1C#N | -8.47% (inactive) | –
72 | COC(=O)/C=C/CSC1=N/C(=C/c2ccc(-n3cncn3)cc2)C(=O)N1 | – | 14.1 µM (active)
73 | COc1cccc(NC(=O)c2oc3ccccc3c2NC(C)=O)c1 | -15.6% (inactive) | –
74 | C/C(N)=C(/C#N)C(=O)COc1ncnc2ccc(Br)cc12 | -0.639% (inactive) | –
75 | CCOc1cc(/C=C2/C(=N)N3C=CSC3=NC2=O)ccc1OCCCOc1ccccc1C | 1.57% (inactive) | –
76 | CCCC(=O)Nc1cccc(Oc2nc(C)cc(C)c2C#N)c1 | -2.28% (inactive) | –
77 | CC1(C)OC(=O)C(=CNCC(O)c2ccccc2)C(=O)O1 (configuration not stated) | 19.5% (inactive) | –
78 | C[C@@H](C(=O)NCc1ccccn1)[C@@H]1C[C@@]1(C)[C@@H](NC(=O)OCc1ccccc1)c1ccccc1 | – | 12.6 µM (active)
79 | Cn1cccc1C(=O)N1CCC2(CCCN(Cc3ccncc3)C2)CC1 | – | 7.94 µM (active)
80 | CC(NC(=O)c1ccc(Cl)cc1)c1nnc(SCc2ccc([N+](=O)[O-])cc2)n1C (configuration not stated) | -14.9% (inactive) | –
81 | O=C(CSCc1ccc(Cl)cc1)Nc1nccs1 | – | 5.62 µM (active)
82 | CN(C)c1ncc2nc(-c3ccc(F)cc3)c(=O)n(C3CC3)c2n1 | – | inactive
83 | O=C(O)CN(CCN(CC(=O)O)CC(=O)O)CC(=O)O.[Cu] | 2.44% [at 11.4 µM] (inactive) | –
84 | CC(C)Oc1cccc(C(=O)NC(=S)N2CCN(c3ccc(C(F)(F)F)cc3[N+](=O)[O-])CC2)c1 | -16.2% (inactive) | –
85 | O=C(Nc1cccc(-c2nc3ccccc3s2)c1)c1ccc2c(c1)OCO2 | – | 0.1 µM (active)
86 | COc1ccccc1OCC(=O)NNC(=O)c1cnccn1 | 10.5% (inactive) | –
87 | CN1C(C(=O)Nc2ccccn2)=C(O)c2ccccc2S1(=O)=O | – | inactive and 25.1 µM (active)
88 | O=C(CSCc1ccc(Cl)cc1)Nc1ccc2c(c1)OCCO2 | – | 3.98 µM (active)

Row | Structure (SMILES) | activity, negative = inhibition | AC50
89 | Cc1ccc(-c2nn(-c3ccccc3)cc2CSC(=N)N)cc1 | – | 0.251 µM (active)
90 | CC(=O)[C@@H](C)CCO[C@@]1(C)OCC[C@@H]1C | 0.323% [at 11.4 µM] (inactive) | –
91 | Cc1cc2ccccc2c[n+]1CC(O)C[n+]1cc2ccccc2cc1C | – | 0.0251 µM (active)
92 | COc1ccc(OC)c(CNC(=O)CCNC(=O)Cn2ccc3ccccc3c2=O)c1 | 1.01% (inactive) | –
93 | O=C(CCN1C(=O)c2ccccc2C1=O)Oc1ccc2ccccc2c1 | -12.4% (inactive) | –
94 | O=C(NCCO)c1cc2c(s1)CCC2 | 23.4% (inactive) | –
95 | Cn1cccc1C(=O)N1CCC2(CCCN(Cc3ccccc3)C2)CC1 | – | 10 µM (active)
96 | CCC(CC)c1nnc(NC(=O)c2cccc(S(=O)(=O)N3CCc4ccccc43)c2)s1 | -2.53% (inactive) | –
97 | COc1ccc(-n2c(=O)c(-c3cccs3)nc3cnc(Oc4ccccc4)nc32)cc1 | -0.534% (inactive) | –
98 | Cc1ccc(C(=O)COC(=O)CNC(=O)Cc2ccccc2)cc1[N+](=O)[O-] | -10.1% (inactive) | –
99 | O=C(O)c1nn(-c2ccc(Cl)cc2)c2c1C(=O)c1ccccc1C2=O | -7.18% [at 11.4 µM] (inactive) | –
100 | CC(C)(C)N(NC(=O)Nc1ccc(Cl)c(Cl)c1)C(=O)c1ccccc1 | – | 28.2 µM (active)
101 | C[C@H]1CN(CCO)CCN1c1ccccc1 | 11.2% [at 11.4 µM] (inactive) | –
102 | O=C1/C(=N\O)Cc2ccccc21 | -23.1% (inactive) | –
103 | CCCCCCCCC[n+]1cccc2c3ccccc3ccc21 | – | 0.0708 µM (active)
104 | COc1ccccc1NC(=O)CCN1C(=O)C2CC=C(Cl)CC2C1=O (configuration not stated) | 21.9% (inactive) | –
105 | Cc1cccc(OCCn2c(-c3ccco3)nc3ccccc32)c1 | – | 5.01 µM (active)
106 | CCOc1cccc(OCCCNCCCOC)c1 | – | 11.2 µM (active)
107 | O=C(c1cccc(F)c1)N1CCC2(CCCN(c3cccc(-c4ccccc4)c3)C2)CC1 | -11.4% (inactive) | –
